Experimental data from article PMC5540273 (PLoS ONE, 2017).

system: BUB1; settings: concentration: 1 μM, replicates: in singlicate; n = 1
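Also: KINOMEscan kinase panel screen.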

| SMILES | %Inh [%] |
| --- | --- |
| O=C(Nc1n[nH]c2nc(-c3ccccc3)c(Br)cc12)C1CC1 [SB-708998] | 11 |
| COC(=O)c1c(-c2ccccc2)c2cc(Br)ccc2c(=O)n1Cc1ccc(NC(=O)CCC(=O)O)cc1 | 20 |
| COc1cc2ncn(-c3cc(OCCCc4ccccc4)c(C(N)=O)s3)c2cc1OC [GSK205189] | 20 |
| Nc1nc(N)c2nc(-c3ccccc3)[nH]c2n1 [SKF-12778] | 23 |
| COc1ccc(CNC(=O)NC2CCN(c3ccnc(Nc4ccc(F)cc4)n3)C2)cc1 (stereo not drawn) [GSK1379706] | 50 |
| COc1ccc(Nc2nccc(N3CCC(NS(=O)(=O)c4ccc(NC(C)=O)cc4)C3)n2)cc1 (stereo not drawn) [GSK1379729] | 37 |
| CCS(=O)c1ccc(-c2coc3ccc(-c4nnc(C)o4)cc23)cc1 (stereo not drawn) | 0 |
| COc1cc2ncn(-c3cc(OCc4ccncc4)c(C(N)=O)s3)c2cc1OC [GSK336313] | 4 |
| O=C(Nc1n[nH]c2nc(-c3ccccc3)c(Cl)cc12)C1CC1 [SB-734909] | 0 |
| Cc1nnc(-c2ccc3ncn(-c4ccc(S(C)=O)cc4)c3c2)o1 (stereo not drawn) | 0 |
| Nc1n[nH]c2ncc(-c3ccccc3)cc12 [SB-517081] | 34 |
| COc1cc2ncn(-c3cc(OCc4ccc(S(C)(=O)=O)cc4)c(C(N)=O)s3)c2cc1OC [GW869979] | 28 |
| Cc1ccc(-c2ccc3c(ccc4sc5c(c43)NC[C@@H](C)N=C5N(C)C)n2)cn1 | 0 |
| COc1cc(Nc2nccc(N3CCC(NC(=O)C(C)c4ccc(Cl)cc4)C3)n2)cc(OC)c1OC (stereo not drawn) [GSK1379757] | 48 |
| Cl.NS(=O)(=O)c1cccc(Nc2cc(-c3ccc(F)cc3)n[nH]2)c1 [GW824645] | 36 |
| CCCNC(=O)Nc1ccc(Oc2ncnc3ccn(C)c23)cc1 | 0 |
| CCC(=O)c1c(-c2ccccc2)c2cc(Cl)ccc2c(=O)n1Cc1ccc(C(=O)O)cc1 | 0 |
| O=c1cc(N2CCOCC2)nc2n(Cc3ccc(F)c(Cl)c3)ccn12 [GSK2297099] | 0 |

| SMILES | %Inh [%] |
| --- | --- |
| CCC(=O)c1c(-c2ccccc2)c2cc(Cl)ccc2c(=O)n1Cc1cc(S(C)(=O)=O)n(CC(N)=O)n1 | 0 |
| FC(F)(F)c1ccc(-c2ncn(CCCN3CCOCC3)c2-c2ccncc2)cc1 [SB-217780] | 0 |
| Cc1nc(N(C)[C@H]2CN(C(=O)CC#N)CC[C@H]2C)c2cc[nH]c2n1 | 0 |
| Nc1ncnc2c1ncn2-c1cccc2ccccc12 [SKF-97184] | 37 |
| Cc1nnc(-c2ccc(C)c(-c3ccc(C(=O)O)cc3)c2)o1 [GW608005] | 17 |
| COc1cccc(C2=C(Nc3cccc(C(=O)O)c3)C(=O)NC2=O)c1 [SB-390770] | 8 |
| COc1ccc(-c2cc3c(C)nc(N)nc3n([C@H]3CC[C@H](O)CC3)c2=O)cn1 | 0 |
| Cc1cc(Nc2nc(-c3cccc(C)n3)nc3ccccc23)ccn1 [GW872411] | 0 |
| COc1cc2nccc(Nc3ccc(OCc4ccc(NC(C)=O)cc4)cc3)c2cc1OC.Cl [GW440135] | 46 |
| O=C(Nc1n[nH]c2cc(-c3ccccc3F)ccc12)C1CC1 [SB-733371] | 0 |
| CN(C)c1cc(-c2ccc3c(N)n[nH]c3c2)nc(N)n1 [GSK2219329] | 24 |
| CCS(=O)(=O)c1ccc(OC)c(Nc2ncc(-c3ccc(F)cc3)o2)c1.Cl [GW591947] | 8 |
| Nc1nc(-c2ccccc2F)c(-c2ccnc3ccccc23)s1 [GW560459] | 61 |
| Cc1nn2c(=O)cc(N3CCOCC3)nc2n1Cc1cccc(Cl)c1Cl [GSK2342769] | 12 |
| Fc1cccc(CSc2nnc(-c3ccc4c(c3)CCO4)o2)c1 | 25 |
| Cc1cccc(-c2cc(-c3c[nH]nc3-c3ccccn3)ccn2)c1 [GW679395] | 28 |
| COc1cc2ncn(-c3cc(OCc4ccncc4Br)c(C(N)=O)s3)c2cc1OC [GW854278] | 0 |
| CC(C)(C)c1ccc(C(=O)Nc2cn3cc(-c4ccccc4)ccc3n2)cc1 | 0 |

system: CAMK1B; settings: concentration: 1 μM, replicates: in singlicate; n = 1

| SMILES | %Inh [%] |
| --- | --- |
| O=C(Nc1n[nH]c2nc(-c3ccccc3)c(Br)cc12)C1CC1 [SB-708998] | 26 |
| COC(=O)c1c(-c2ccccc2)c2cc(Br)ccc2c(=O)n1Cc1ccc(NC(=O)CCC(=O)O)cc1 | 38 |
| COc1cc2ncn(-c3cc(OCCCc4ccccc4)c(C(N)=O)s3)c2cc1OC [GSK205189] | 0 |
| Nc1nc(N)c2nc(-c3ccccc3)[nH]c2n1 [SKF-12778] | 18 |
| COc1ccc(CNC(=O)NC2CCN(c3ccnc(Nc4ccc(F)cc4)n3)C2)cc1 (stereo not drawn) [GSK1379706] | 0 |
| COc1ccc(Nc2nccc(N3CCC(NS(=O)(=O)c4ccc(NC(C)=O)cc4)C3)n2)cc1 (stereo not drawn) [GSK1379729] | 31 |
| CCS(=O)c1ccc(-c2coc3ccc(-c4nnc(C)o4)cc23)cc1 (stereo not drawn) | 5 |
| COc1cc2ncn(-c3cc(OCc4ccncc4)c(C(N)=O)s3)c2cc1OC [GSK336313] | 24 |
| O=C(Nc1n[nH]c2nc(-c3ccccc3)c(Cl)cc12)C1CC1 [SB-734909] | 0 |
| Cc1nnc(-c2ccc3ncn(-c4ccc(S(C)=O)cc4)c3c2)o1 (stereo not drawn) | 13 |
| Nc1n[nH]c2ncc(-c3ccccc3)cc12 [SB-517081] | 58 |
| COc1cc2ncn(-c3cc(OCc4ccc(S(C)(=O)=O)cc4)c(C(N)=O)s3)c2cc1OC [GW869979] | 0 |
| Cc1ccc(-c2ccc3c(ccc4sc5c(c43)NC[C@@H](C)N=C5N(C)C)n2)cn1 | 0 |
| COc1cc(Nc2nccc(N3CCC(NC(=O)C(C)c4ccc(Cl)cc4)C3)n2)cc(OC)c1OC (stereo not drawn) [GSK1379757] | 0 |
| Cl.NS(=O)(=O)c1cccc(Nc2cc(-c3ccc(F)cc3)n[nH]2)c1 [GW824645] | 0 |
| CCCNC(=O)Nc1ccc(Oc2ncnc3ccn(C)c23)cc1 | 0 |
| CCC(=O)c1c(-c2ccccc2)c2cc(Cl)ccc2c(=O)n1Cc1ccc(C(=O)O)cc1 | 0 |
| O=c1cc(N2CCOCC2)nc2n(Cc3ccc(F)c(Cl)c3)ccn12 [GSK2297099] | 32 |

| SMILES | %Inh [%] |
| --- | --- |
| CCC(=O)c1c(-c2ccccc2)c2cc(Cl)ccc2c(=O)n1Cc1cc(S(C)(=O)=O)n(CC(N)=O)n1 | 0 |
| FC(F)(F)c1ccc(-c2ncn(CCCN3CCOCC3)c2-c2ccncc2)cc1 [SB-217780] | 35 |
| Cc1nc(N(C)[C@H]2CN(C(=O)CC#N)CC[C@H]2C)c2cc[nH]c2n1 | 0 |
| Nc1ncnc2c1ncn2-c1cccc2ccccc12 [SKF-97184] | 27 |
| Cc1nnc(-c2ccc(C)c(-c3ccc(C(=O)O)cc3)c2)o1 [GW608005] | 8 |
| COc1cccc(C2=C(Nc3cccc(C(=O)O)c3)C(=O)NC2=O)c1 [SB-390770] | 30 |
| COc1ccc(-c2cc3c(C)nc(N)nc3n([C@H]3CC[C@H](O)CC3)c2=O)cn1 | 0 |
| Cc1cc(Nc2nc(-c3cccc(C)n3)nc3ccccc23)ccn1 [GW872411] | 0 |
| COc1cc2nccc(Nc3ccc(OCc4ccc(NC(C)=O)cc4)cc3)c2cc1OC.Cl [GW440135] | 31 |
| O=C(Nc1n[nH]c2cc(-c3ccccc3F)ccc12)C1CC1 [SB-733371] | 0 |
| CN(C)c1cc(-c2ccc3c(N)n[nH]c3c2)nc(N)n1 [GSK2219329] | 0 |
| CCS(=O)(=O)c1ccc(OC)c(Nc2ncc(-c3ccc(F)cc3)o2)c1.Cl [GW591947] | 0 |
| Nc1nc(-c2ccccc2F)c(-c2ccnc3ccccc23)s1 [GW560459] | 0 |
| Cc1nn2c(=O)cc(N3CCOCC3)nc2n1Cc1cccc(Cl)c1Cl [GSK2342769] | 28 |
| Fc1cccc(CSc2nnc(-c3ccc4c(c3)CCO4)o2)c1 | 0 |
| Cc1cccc(-c2cc(-c3c[nH]nc3-c3ccccn3)ccn2)c1 [GW679395] | 5 |
| COc1cc2ncn(-c3cc(OCc4ccncc4Br)c(C(N)=O)s3)c2cc1OC [GW854278] | 0 |
| CC(C)(C)c1ccc(C(=O)Nc2cn3cc(-c4ccccc4)ccc3n2)cc1 | 6 |
